# Experimental data reported in PMC7862700, “An all-to-all approach to the identification of sequence-specific readers for epigenetic DNA modifications on cytosine”.
# Assays:
# Assay in all cases: DAPPL (digital affinity profiling via proximity ligation, sequencing); 10 mM Tris-HCl pH 7.5, 50 mM NaCl, 1 mM DTT, 4% glycerol, room temperature, 30 min; GST-TFs on glutathione beads, 16-mer random dsDNA library, 0.1% formaldehyde crosslink after washing; high values mean tight binding
# FLI1 = biological target: T1, FLI1 (Homo sapiens, UniProt Q01543 1-452); details: protein: recombinant; tags: N-terminal GST; dsDNA, one strand shown
# T1 sequence: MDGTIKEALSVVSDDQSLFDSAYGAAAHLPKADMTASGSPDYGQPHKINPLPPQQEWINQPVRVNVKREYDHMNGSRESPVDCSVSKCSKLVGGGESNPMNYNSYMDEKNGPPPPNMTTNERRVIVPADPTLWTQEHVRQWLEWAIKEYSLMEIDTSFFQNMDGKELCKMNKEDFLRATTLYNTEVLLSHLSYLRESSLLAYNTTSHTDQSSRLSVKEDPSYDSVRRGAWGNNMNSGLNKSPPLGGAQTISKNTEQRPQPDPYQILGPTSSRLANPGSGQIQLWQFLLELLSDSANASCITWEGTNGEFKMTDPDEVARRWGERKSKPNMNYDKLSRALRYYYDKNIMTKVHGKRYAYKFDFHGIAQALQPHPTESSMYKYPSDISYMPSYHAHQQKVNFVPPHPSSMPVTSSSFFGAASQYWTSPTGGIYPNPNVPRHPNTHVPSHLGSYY
# Method in brief: (§1)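 GST fusions of human transcription factors were expressed in yeast and captured with glutathione beads. Once given DNA barcodes and pooled alongside a tag-only sample, they were incubated for 30 min at room temperature with 200 nmole of a random double-stranded 16-mer DNA library in Tris/NaCl/DTT/glycerol buffer, then washed, crosslinked (0.1% formaldehyde), proximity-ligated, PCR-amplified and sequenced on an Illumina NextSeq500. The binding signal of each hexamer is its read frequency for a factor divided by its frequency for the tag-only sample.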
# ELK1 = biological target: T2, ELK1 (Homo sapiens, UniProt P19419 1-428); details: protein: recombinant; tags: N-terminal GST; dsDNA, one strand shown
# T2 sequence: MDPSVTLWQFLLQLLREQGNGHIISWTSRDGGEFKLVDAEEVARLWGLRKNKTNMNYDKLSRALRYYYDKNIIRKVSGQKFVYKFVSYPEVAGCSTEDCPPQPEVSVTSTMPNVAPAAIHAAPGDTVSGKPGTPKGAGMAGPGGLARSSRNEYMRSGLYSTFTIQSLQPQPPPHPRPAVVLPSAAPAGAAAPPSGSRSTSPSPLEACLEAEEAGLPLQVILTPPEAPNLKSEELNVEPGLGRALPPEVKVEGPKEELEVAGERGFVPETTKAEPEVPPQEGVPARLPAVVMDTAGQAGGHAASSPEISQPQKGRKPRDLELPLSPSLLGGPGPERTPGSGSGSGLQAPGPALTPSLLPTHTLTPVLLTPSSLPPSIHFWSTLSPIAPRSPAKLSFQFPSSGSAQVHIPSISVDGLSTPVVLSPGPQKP
# Method in brief: as §1
# GABPA = biological target: T3, GABPA (Homo sapiens, UniProt Q06546 1-454); details: protein: recombinant; tags: N-terminal GST; dsDNA, one strand shown
# T3 sequence: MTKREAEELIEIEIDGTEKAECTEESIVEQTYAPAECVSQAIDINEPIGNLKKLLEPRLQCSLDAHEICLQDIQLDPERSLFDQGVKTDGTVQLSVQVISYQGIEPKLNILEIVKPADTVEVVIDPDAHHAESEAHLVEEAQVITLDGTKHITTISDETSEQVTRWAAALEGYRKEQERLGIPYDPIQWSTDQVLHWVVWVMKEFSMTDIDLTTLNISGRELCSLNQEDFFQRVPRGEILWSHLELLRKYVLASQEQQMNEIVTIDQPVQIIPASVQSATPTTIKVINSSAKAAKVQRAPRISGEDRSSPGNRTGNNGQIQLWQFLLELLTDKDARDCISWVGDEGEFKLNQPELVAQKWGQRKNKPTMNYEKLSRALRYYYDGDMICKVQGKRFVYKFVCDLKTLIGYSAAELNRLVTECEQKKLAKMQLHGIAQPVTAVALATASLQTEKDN
# Method in brief: as §1
# ERG = biological target: T4, ERG (Homo sapiens, UniProt P11308 1-479); details: protein: recombinant; tags: N-terminal GST; dsDNA, one strand shown
# T4 sequence: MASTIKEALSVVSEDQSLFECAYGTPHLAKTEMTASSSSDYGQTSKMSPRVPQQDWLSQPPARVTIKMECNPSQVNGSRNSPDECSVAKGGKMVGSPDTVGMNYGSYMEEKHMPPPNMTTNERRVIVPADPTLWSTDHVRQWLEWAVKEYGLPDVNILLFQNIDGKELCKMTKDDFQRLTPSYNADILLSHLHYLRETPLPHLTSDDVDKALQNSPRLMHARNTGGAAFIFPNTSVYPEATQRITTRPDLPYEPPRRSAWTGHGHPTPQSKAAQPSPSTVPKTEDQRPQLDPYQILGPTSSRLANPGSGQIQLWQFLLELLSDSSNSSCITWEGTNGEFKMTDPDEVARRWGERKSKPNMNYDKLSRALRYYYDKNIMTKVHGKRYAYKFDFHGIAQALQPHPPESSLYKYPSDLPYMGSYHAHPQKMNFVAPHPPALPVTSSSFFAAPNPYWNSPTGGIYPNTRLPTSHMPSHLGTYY
# Method in brief: as §1
# ELF1 = ELF1 (Homo sapiens, UniProt P32519 1-619); details: protein: recombinant; tags: N-terminal GST; dsDNA, one strand shown
# Chain of ELF1 (P32519 whole entry): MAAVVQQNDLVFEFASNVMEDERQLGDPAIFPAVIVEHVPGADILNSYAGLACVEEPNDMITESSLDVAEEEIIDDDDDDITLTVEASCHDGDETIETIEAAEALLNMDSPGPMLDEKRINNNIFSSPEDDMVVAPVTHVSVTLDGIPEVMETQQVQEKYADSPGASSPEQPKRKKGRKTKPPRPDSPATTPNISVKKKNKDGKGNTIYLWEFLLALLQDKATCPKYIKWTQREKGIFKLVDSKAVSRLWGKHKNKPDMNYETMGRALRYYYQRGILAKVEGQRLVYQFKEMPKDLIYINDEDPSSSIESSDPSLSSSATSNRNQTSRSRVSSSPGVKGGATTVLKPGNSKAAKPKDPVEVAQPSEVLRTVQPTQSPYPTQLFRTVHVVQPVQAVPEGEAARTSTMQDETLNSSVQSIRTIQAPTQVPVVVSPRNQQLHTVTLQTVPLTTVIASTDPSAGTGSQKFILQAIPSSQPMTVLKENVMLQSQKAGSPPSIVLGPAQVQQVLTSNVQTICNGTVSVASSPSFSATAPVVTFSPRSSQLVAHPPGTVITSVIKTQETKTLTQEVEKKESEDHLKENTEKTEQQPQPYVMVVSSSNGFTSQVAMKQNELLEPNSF
# Method in brief: as §1
# EHF = biological target: T5, EHF (Homo sapiens, UniProt Q9NZC4 1-300); details: protein: recombinant; tags: N-terminal GST; dsDNA, one strand shown
# T5 sequence: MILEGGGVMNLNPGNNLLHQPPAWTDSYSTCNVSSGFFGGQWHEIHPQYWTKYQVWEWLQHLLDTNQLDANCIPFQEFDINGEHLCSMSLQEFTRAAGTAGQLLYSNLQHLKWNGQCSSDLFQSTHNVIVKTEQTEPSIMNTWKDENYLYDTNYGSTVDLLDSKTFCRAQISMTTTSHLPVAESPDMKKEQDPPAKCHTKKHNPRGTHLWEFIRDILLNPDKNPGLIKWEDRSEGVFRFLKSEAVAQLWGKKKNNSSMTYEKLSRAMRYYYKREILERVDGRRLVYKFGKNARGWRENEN
# Method in brief: as §1
# SPI1 = SPI1 (Homo sapiens, UniProt P17947 1-270); details: protein: recombinant; tags: N-terminal GST; dsDNA, one strand shown
# Method in brief: as §1
# SPIB = SPIB (Homo sapiens, UniProt Q01892 1-262); details: protein: recombinant; tags: N-terminal GST; dsDNA, one strand shown
# Chain of SPIB (Q01892 whole entry): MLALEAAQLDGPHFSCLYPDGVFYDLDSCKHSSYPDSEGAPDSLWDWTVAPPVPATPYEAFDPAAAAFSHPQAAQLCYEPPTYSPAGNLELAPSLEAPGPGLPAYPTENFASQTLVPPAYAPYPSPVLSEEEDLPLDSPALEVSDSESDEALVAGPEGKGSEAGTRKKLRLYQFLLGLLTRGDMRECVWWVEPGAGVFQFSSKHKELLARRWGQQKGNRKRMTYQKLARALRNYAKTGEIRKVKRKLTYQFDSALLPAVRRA
# Method in brief: as §1
# ELK3 = biological target: T6, ELK3 (Homo sapiens, UniProt P41970 1-407); details: protein: recombinant; tags: N-terminal GST; dsDNA, one strand shown
# T6 sequence: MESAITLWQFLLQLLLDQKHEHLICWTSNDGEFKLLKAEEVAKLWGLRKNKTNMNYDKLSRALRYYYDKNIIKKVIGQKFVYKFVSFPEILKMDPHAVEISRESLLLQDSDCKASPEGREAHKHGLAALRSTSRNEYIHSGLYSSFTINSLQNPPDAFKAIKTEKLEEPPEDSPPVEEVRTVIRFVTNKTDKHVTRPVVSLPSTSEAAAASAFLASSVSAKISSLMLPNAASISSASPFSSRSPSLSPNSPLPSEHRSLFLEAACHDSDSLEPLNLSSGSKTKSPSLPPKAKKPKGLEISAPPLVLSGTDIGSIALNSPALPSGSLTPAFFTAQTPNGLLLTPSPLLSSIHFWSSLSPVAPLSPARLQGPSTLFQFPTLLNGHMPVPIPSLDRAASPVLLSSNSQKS
# Method in brief: as §1
# FEV = biological target: T7, FEV (Homo sapiens, UniProt Q99581 1-238); details: protein: recombinant; tags: N-terminal GST; dsDNA, one strand shown
# T7 sequence: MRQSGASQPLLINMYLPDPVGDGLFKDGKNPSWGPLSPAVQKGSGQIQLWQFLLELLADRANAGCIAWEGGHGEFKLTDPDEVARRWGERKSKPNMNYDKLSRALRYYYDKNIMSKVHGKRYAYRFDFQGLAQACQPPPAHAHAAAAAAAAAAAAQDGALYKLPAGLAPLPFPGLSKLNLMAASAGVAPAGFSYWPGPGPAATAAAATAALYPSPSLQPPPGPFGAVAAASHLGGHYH
# Method in brief: as §1
# ETV5 = ETV5 (Homo sapiens, UniProt P41161 1-510); details: protein: recombinant; tags: N-terminal GST; dsDNA, one strand shown
# Chain of ETV5 (P41161 whole entry): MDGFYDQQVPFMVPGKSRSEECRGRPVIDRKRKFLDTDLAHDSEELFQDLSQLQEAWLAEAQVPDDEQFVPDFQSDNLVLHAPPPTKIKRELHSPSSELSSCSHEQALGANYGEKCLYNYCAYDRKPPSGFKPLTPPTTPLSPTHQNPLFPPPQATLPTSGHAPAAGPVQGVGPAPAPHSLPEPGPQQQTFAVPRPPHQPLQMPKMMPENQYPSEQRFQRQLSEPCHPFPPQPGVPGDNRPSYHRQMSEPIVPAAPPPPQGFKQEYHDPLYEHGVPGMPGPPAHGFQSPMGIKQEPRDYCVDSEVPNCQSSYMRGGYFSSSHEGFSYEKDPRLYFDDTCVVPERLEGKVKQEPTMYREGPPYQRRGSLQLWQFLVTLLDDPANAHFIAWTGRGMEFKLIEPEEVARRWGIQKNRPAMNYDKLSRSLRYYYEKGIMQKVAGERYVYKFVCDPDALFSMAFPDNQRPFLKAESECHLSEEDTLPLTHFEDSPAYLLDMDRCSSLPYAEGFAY
# Method in brief: as §1
# HSF1 = HSF1 (Homo sapiens, UniProt Q00613 1-529); details: protein: recombinant; tags: N-terminal GST; chain copies: 3; dsDNA, one strand shown
# Chain of HSF1 (Q00613 whole entry): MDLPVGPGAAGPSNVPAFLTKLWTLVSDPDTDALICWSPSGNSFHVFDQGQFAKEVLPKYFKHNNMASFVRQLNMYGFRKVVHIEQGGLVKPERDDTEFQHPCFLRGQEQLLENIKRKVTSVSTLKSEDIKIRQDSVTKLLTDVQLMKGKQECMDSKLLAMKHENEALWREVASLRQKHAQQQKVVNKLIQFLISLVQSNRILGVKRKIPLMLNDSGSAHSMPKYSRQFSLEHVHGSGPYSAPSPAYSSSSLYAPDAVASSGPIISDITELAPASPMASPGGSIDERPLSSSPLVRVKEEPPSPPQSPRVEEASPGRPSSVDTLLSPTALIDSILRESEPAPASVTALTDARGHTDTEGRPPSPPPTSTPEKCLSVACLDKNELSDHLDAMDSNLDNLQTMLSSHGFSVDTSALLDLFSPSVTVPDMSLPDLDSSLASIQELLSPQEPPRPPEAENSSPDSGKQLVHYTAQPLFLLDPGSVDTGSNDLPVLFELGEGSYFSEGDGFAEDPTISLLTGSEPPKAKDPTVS
# Method in brief: as §1
# SPIC = biological target: T8, SPIC (Homo sapiens, UniProt Q8N5J4 1-248); details: protein: recombinant; tags: N-terminal GST; dsDNA, one strand shown
# T8 sequence: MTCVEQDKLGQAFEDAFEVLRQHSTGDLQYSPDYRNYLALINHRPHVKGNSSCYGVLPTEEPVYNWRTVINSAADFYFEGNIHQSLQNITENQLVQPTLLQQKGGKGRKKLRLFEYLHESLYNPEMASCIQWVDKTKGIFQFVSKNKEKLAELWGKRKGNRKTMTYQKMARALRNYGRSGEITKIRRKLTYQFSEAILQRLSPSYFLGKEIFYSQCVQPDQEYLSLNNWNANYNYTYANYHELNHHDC
# Method in brief: as §1
# ELF4 = ELF4 (Homo sapiens, UniProt Q99607 1-663); details: protein: recombinant; tags: N-terminal GST; dsDNA, one strand shown
# Chain of ELF4 (Q99607 whole entry): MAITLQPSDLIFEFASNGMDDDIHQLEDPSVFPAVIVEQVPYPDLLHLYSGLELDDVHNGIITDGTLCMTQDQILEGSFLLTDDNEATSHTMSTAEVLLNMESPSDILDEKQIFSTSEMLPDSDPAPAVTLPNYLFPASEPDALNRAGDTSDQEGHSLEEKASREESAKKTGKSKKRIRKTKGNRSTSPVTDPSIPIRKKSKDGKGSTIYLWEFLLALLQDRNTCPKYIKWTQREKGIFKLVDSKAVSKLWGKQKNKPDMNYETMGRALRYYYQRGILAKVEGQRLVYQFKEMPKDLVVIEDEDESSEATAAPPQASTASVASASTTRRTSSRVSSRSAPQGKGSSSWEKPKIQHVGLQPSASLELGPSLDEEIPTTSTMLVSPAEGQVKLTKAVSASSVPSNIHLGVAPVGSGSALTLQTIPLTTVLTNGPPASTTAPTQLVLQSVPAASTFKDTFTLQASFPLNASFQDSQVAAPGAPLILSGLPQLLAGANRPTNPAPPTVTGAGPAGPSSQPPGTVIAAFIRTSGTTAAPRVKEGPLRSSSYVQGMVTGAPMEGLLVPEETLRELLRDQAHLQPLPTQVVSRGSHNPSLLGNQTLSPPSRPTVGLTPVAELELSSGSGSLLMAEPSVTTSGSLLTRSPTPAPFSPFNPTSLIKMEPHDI
# Method in brief: as §1
# ELK4 = biological target: T9, ELK4 (Homo sapiens, UniProt P28324-2 1-405); details: protein: recombinant; tags: N-terminal GST; dsDNA, one strand shown
# T9 sequence: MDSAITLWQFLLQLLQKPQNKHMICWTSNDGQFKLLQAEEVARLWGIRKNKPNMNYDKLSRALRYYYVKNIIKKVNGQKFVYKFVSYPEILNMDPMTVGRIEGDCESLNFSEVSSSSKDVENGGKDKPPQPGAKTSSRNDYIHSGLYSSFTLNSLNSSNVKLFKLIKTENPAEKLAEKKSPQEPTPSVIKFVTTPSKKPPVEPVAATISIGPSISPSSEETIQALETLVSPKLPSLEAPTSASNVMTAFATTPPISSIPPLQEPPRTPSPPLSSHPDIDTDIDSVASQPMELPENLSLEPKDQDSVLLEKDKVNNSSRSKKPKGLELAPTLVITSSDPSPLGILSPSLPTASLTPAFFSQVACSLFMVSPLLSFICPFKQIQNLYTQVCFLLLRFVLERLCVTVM
# Method in brief: as §1
# ETV2 = biological target: T10, ETV2 (Homo sapiens, UniProt O00321 1-342); details: protein: recombinant; tags: N-terminal GST; dsDNA, one strand shown
# T10 sequence: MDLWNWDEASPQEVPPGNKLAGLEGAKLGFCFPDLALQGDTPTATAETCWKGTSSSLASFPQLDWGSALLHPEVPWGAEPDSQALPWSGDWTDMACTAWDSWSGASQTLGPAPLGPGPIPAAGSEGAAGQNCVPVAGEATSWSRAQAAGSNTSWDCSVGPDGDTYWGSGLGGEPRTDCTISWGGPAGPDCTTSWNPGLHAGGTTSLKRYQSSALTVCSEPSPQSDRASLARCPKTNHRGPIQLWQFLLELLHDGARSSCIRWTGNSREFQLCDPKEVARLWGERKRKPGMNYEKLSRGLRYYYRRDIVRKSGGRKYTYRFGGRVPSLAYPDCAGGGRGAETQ
# Method in brief: as §1
# ELF3 = biological target: T11, ELF3 (Homo sapiens, UniProt P78545 1-371); details: protein: recombinant; tags: N-terminal GST; dsDNA, one strand shown
# T11 sequence: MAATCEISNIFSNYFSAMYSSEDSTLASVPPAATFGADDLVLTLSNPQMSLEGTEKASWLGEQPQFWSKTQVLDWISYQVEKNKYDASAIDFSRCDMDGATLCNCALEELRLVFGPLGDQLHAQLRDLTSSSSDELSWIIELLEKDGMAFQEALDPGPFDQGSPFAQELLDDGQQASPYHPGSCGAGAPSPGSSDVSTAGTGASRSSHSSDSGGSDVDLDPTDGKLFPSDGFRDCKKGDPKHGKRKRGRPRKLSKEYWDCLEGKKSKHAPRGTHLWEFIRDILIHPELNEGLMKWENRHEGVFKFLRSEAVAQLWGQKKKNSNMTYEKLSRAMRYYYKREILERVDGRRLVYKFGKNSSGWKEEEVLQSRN
# Method in brief: as §1
# CRX = CRX (Homo sapiens, UniProt O43186 1-299); details: protein: recombinant; tags: N-terminal GST; dsDNA, one strand shown
# Chain of CRX (O43186 whole entry): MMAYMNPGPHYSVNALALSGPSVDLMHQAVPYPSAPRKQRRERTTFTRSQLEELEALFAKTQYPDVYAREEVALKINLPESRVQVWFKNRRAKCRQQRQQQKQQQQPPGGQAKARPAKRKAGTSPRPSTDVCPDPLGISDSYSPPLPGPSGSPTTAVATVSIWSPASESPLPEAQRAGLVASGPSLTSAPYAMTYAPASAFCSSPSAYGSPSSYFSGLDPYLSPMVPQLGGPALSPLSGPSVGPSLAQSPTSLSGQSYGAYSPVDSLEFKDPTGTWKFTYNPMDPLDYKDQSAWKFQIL
# Method in brief: as §1
# ETV1 = ETV1 (Homo sapiens, UniProt P50549 1-477); details: protein: recombinant; tags: N-terminal GST; dsDNA, one strand shown
# Chain of ETV1 (P50549 whole entry): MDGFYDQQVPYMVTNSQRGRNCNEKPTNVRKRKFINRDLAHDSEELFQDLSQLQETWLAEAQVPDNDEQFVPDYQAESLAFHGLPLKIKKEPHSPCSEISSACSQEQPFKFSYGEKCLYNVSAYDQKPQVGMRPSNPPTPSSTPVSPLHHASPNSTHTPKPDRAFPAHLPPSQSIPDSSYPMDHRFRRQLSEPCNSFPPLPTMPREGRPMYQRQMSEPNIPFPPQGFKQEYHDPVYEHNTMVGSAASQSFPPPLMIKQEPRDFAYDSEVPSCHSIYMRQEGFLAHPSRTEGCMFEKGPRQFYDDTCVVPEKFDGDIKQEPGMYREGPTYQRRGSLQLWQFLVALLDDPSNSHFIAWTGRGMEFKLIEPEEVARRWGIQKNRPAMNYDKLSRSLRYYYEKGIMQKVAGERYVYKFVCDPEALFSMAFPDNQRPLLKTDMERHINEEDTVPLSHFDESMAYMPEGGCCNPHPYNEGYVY
# Method in brief: as §1
sequence,measurement,setting,value
GTTCGA,binding signal,FLI1,"1.13 fold enrichment (6-mer frequency, TF over GST control)"
same,binding signal,ELK1,"1.12 fold enrichment (6-mer frequency, TF over GST control)"
same,binding signal,GABPA,"1.17 fold enrichment (6-mer frequency, TF over GST control)"
same,binding signal,ERG,"1.07 fold enrichment (6-mer frequency, TF over GST control)"
same,binding signal,ELF1,"1.08 fold enrichment (6-mer frequency, TF over GST control)"
same,binding signal,EHF,"1.14 fold enrichment (6-mer frequency, TF over GST control)"
same,binding signal,SPI1,"1.04 fold enrichment (6-mer frequency, TF over GST control)"
same,binding signal,SPIB,"1.05 fold enrichment (6-mer frequency, TF over GST control)"
same,binding signal,ELK3,"1.15 fold enrichment (6-mer frequency, TF over GST control)"
same,binding signal,FEV,"1.02 fold enrichment (6-mer frequency, TF over GST control)"
same,binding signal,ETV5,"1.07 fold enrichment (6-mer frequency, TF over GST control)"
same,binding signal,HSF1,"1.9 fold enrichment (6-mer frequency, TF over GST control)"
same,binding signal,SPIC,"1.15 fold enrichment (6-mer frequency, TF over GST control)"
same,binding signal,ELF4,"1.12 fold enrichment (6-mer frequency, TF over GST control)"
same,binding signal,ELK4,"1.07 fold enrichment (6-mer frequency, TF over GST control)"
same,binding signal,ETV2,"1 fold enrichment (6-mer frequency, TF over GST control)"
same,binding signal,ELF3,"1.13 fold enrichment (6-mer frequency, TF over GST control)"
same,binding signal,CRX,"1.11 fold enrichment (6-mer frequency, TF over GST control)"
same,binding signal,ETV1,"1.08 fold enrichment (6-mer frequency, TF over GST control)"
